Bioassay records: PubChem BioAssay, National Center for Advancing Translational Sciences (NCATS)
TDP1 cell CPT: qHTS for Inhibitors of human tyrosyl-DNA phosphodiesterase 1 (TDP1): qHTS in cells in presence of CPT | Potency, µM (series often up to 46.2 µM), inactives show top-dose activity change, negative = growth inhibition, hits mostly inhibitors | 420,000 compounds, 12% hits | chicken DT40 Tdp1-/-;hTDP1 cells + 20 nM CPT, ATP luminescence, 48 h; note: potency is the fitted concentration of half-maximal effect; nearly all actives have a fitted effect of over 55% in size
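Chicken DT40 Tdp1-/- cells complemented with human TDP1, 400 cells/well, exposed to compounds plus 20 nM camptothecin for at least 48 h at 37 C; viability read as ATP content by CellTiter-Glo luminescence.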
ELG1 repair inh: qHTS screen for small molecules that inhibit ELG1-dependent DNA repair in human embryonic kidney (HEK293T) cells expressing luciferase-tagged ELG1. 330,000 compounds, 2.3% hits. HEK293T ELG1-luciferase reporter, luminescence, 16 h; DNA damage induced by 5-fluorouridine. Potency, µM (top dose mostly 46.1 µM), inactives show top-dose activity change, negative = inhibition, most hits filed as inhibitors; note: potency is the fitted concentration of half-maximal effect; nearly all actives have a fitted effect of over 55% in size
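Luminescence from the luciferase reporter, measured 30 min after ONE-Glo reagent at room temperature, was the read-out. Beforehand, 2,000 cells per well were exposed for 16 hr at 37 °C to 5-fluorouridine together with compound or vehicle.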
VP16 counter: VP16 counterscreen qHTS for inhibitors of ROR gamma transcriptional activity | Drosophila S2 Gal4-VP16 UAS-luciferase, luminescence, 20 h | Potency, µM (highest dose often 53.6 µM), for inactives: at the highest dose activity, negative = inhibition, most hits filed as inhibitors | 310,000 compounds, 3.5% hits;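 note: Gal4-VP16 expression switched on by copper sulfate through the metallothionein promoter; potency is the fitted concentration of half-maximal effect; nearly all actives have a fitted effect of over 50% in size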
IL-1B inflam inh: qHTS for Inhibitors of Inflammasome Signaling: IL-1-beta AlphaLISA Primary Screen. THP-1 LPS/ATP IL-1B secretion, AlphaLISA, 16 h; active compounds read low. activity change, % at 57.5 µM. 360,000 compounds, 4.7% hits; in the data active = activity change below about -50%; inconclusive = mostly about -30% to -49%
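THP-1 cells pretreated 1 hr with compounds (up to 57.5 uM final), then stimulated with LPS (250 ng/mL final) plus ATP (1.25 mM final); secreted IL-1B measured by AlphaLISA after 16 hr, decreased signal indicating inhibition.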
RORgamma inh: qHTS for inhibitors of ROR gamma transcriptional activity; Nuclear receptor ROR-gamma (Mus musculus), P51450; Drosophila S2 Gal4-RORgamma UAS-luciferase reporter, 20 h; Potency, µM (top dose mostly 53.6 µM), inactives show at the highest dose activity change, negative = inhibition, usual class: inhibitors; 310,000 compounds, 5.4% hits; AID 2551, 2010; note: potency is the fitted concentration of half-maximal effect; nearly all actives have a fitted effect of over 60% in size
Target sequence (P51450 whole entry, looked up, the tested form may be a part): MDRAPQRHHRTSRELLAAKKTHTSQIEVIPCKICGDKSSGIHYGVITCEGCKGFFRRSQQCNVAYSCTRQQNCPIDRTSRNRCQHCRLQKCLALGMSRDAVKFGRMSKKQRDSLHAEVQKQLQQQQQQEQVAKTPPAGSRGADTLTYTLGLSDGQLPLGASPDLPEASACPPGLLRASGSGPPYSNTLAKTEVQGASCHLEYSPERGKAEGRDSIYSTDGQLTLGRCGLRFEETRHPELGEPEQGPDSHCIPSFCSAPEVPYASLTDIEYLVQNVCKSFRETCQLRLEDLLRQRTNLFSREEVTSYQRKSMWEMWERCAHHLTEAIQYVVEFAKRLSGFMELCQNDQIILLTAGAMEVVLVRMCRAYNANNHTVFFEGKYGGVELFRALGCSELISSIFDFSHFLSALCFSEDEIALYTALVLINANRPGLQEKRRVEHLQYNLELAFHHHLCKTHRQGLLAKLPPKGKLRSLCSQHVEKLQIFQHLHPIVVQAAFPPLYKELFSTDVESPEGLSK
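Read-out: Photinus luciferase luminescence; inhibitors lower reporter signal. Insect Schneider cells with Gal4-ROR gamma fusion under metallothionein promoter, UAS reporter; 700 uM final copper sulfate induction, 20 hr, ambient temperature.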
TDP1 cell noCPT: qHTS for Inhibitors of human tyrosyl-DNA phosphodiesterase 1 (TDP1): qHTS in cells in absence of CPT | Potency, µM (doses to about 46.2 µM), inactives show top-dose activity change, negative = growth inhibition, most hits filed as inhibitors | 420,000 compounds, 15% hits | DT40 Tdp1-/- hTDP1 cells, no CPT, ATP luminescence, 48 h; note: potency is the fitted concentration of half-maximal effect; nearly all actives have a fitted effect of over 55% in size
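DT40 Tdp1-/-;hTDP1 cells, no CPT (DMSO vehicle only), 400 cells/well; compounds pin-transferred; ≥48 hr, 37 °C; CellTiter-Glo 30 min RT dark, luminescence read.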
* marks the source's active call; other numbers are inactive results; ? = inconclusive; . = no result given; [ ] = dose if it differs, or a comment. An excerpt weighted towards active compounds, which were near 21% of everything screened. Unless noted, calls come from the whole dose curve; as a rule, active = well fitted curve in the direction sought with a large enough effect; inconclusive = small, poorly fitted or top-dose-only effect, or another doubt; inactive = no such curve, though single readings can be large; an effect the other way counts as inactive or inconclusive. % is set by controls: 0 for no effect and ±100 for the full control effect.

SMILES	TDP1 cell CPT	ELG1 repair inh	VP16 counter	IL-1B inflam inh	RORgamma inh	TDP1 cell noCPT
Cc1ccc2c(c1)cc1c(=O)n(CC(=O)NC(C)CCc3ccccc3)nc(C)n12 (stereo not drawn)	-7%	.	.	.	.	-16%
Cn1c(SCC(=O)NCCc2ccccc2)ncc(C(=O)Nc2ccccc2)c1=O	?	?	.	-4	.	13µM*
Cn1nnnc1SCC(=O)Nc1nc(-c2ccc(F)c(F)c2)cs1	?	3%	-1%	0	29%	?
COc1cc(NS(=O)(=O)c2ccc(NC(=O)c3ccc(OC)c(Br)c3)cc2)nc(OC)n1	5%	.	.	.	.	-11%
Cc1ccc(-c2csc3nc[nH]c(=O)c23)cc1	30%	8%	-13%	-18	16%	?
Cc1nc(NCc2ccccc2)c2nc(-c3ccccc3)n(CCCN3CCCCC3C)c2n1 (stereo not drawn)	.	.	-6%	.	-38%	.
O=C(NCc1ccc(F)cc1)c1cc2c(s1)CS(=O)(=O)C2	-8%	0%	-4%	10	-6%	4%
Cc1cc(N2CCC(C(=O)Nc3ccccc3Cl)CC2)n2nc(C)c(-c3ccc(Cl)cc3)c2n1	7%	.	.	.	.	-60%
COc1cc(C=O)ccc1OCCOc1ccccc1[N+](=O)[O-]	-16%	?	19%	40	37%	?
CCOc1ccc(C(=O)NC(=S)N(Cc2ccccc2)Cc2ccccc2)cc1	21µM*	-28%	0.79µM*	1	0.28µM*	?
Clc1cc(Cl)c(OCC#CI)cc1Cl	1.7µM*	.	5.6µM*	.	7.1µM*	1.9µM*
CCCCNc1nc(Oc2ccc(=O)n(C)n2)nc(N2CCOCC2)n1	-13%	.	.	.	.	-22%
COc1ccc(Nc2nc(N)c([N+](=O)[O-])c(NC3CCCCC3)n2)cc1	16µM*	-20%	?	-95*	?	?
Cc1n[nH]c(C)c1C(=O)CC1(O)C(=O)N(CCc2ccccc2)c2ccc(Cl)cc21 (stereo not drawn)	?	?	-7%	5	-7%	23µM*
Cc1ccc(-c2nnc(SCc3ccccc3)o2)cc1	-16%	.	.	.	.	-20%
Cc1cccc(C)c1NC(=O)CSc1n[nH]c(=O)n1C1CC1	-2%	0%	.	15	.	-7%
COc1ccc(OC)c(NC(=O)c2cc3n(n2)C(C(F)(F)F)CC(c2ccc4c(c2)OCO4)N3)c1 (stereo not drawn)	?	5%	-13%	-61*	5%	?
Brc1cccc[n+]1C/C=C/C[n+]1ccccc1Br	0%	.	.	.	.	-18%
CCc1ccc(-c2cc(C(F)(F)F)n3nc(C(=O)Nc4c(C)nn(Cc5ccccc5C)c4C)cc3n2)s1	18µM*	?	9%	19	-15%	16µM*
CC1(C)CN(c2ccc(Br)cc2)C(=O)[C@H]1CC(=O)Nc1ccccc1	?	.	.	6	.	?
O=C(N/N=C/c1c(Cl)cccc1Cl)c1ccc(-n2cnnn2)cc1	-5%	?	.	0	.	-4%
O=c1oc2ccccc2nc1/C=C(\O)c1ccc(Br)cc1	?	?	-6%	3	-10%	?
CN1/C(=C\C(=O)COC(=O)CNC(=O)c2ccccc2F)C(C)(C)c2ccccc21	13%	3%	-29%	16	30%	-15%
CCCOc1cc(N(CC)CC)ccc1/C=C(/C#N)c1nc2ccc(C)cc2[nH]1	21µM*	4.6µM*	-1%	-2	2%	13µM*
O=C(O)c1cc(-c2ccc(C(F)(F)F)cc2)nc2n[nH]c(-c3ccccc3)c12	7%	.	.	.	.	26%
SMILES	TDP1 cell CPT	ELG1 repair inh	VP16 counter	IL-1B inflam inh	RORgamma inh	TDP1 cell noCPT
COc1ccc(C2CCCN2C(=S)Nc2cccc(C)c2)cc1OC (stereo not drawn)	?	?	-14%	-24	?	?
COc1ccc(Cc2c(C(C)(C)C)nc3ccc(Br)cn23)c(C)c1	?	.	.	29	.	?
CCCS(=O)(=O)N1CCN(Cc2ccc3c(c2)c2ccccc2n3CC)CC1	21µM*	?	-13%	?	-17%	?
Cc1ccccc1NC(=O)c1csc2c1CCCC2	5.8µM*	?	4%[0.365 µM]	-22	8%	21µM*
COc1ccccc1Nc1nnc(SCC(=O)Nc2nc(-c3ccc(F)cc3)cs2)s1	15µM*	?	-17%	93	?	13µM*
O=C(O)c1cccc(NC(=S)N/N=C/c2cccnc2)c1	5%	?	-4%	29	?	3%
CC(C)(C)OC(=O)NCCc1nc(NC(=O)OCc2ccccc2)sc1C(=O)O	12%	.	.	21	.	9%
Cc1ccc(/C=C/C(=O)c2ccccc(=O)c2O)cc1C	23µM*	21µM*	3.5µM*	-81*	2.8µM*	13µM*
CCCCC(=O)OCc1cc(=O)n2nc(C3CCCCC3)sc2n1	-10%	.	.	.	.	-4%
CS(=O)(=O)c1ccc(C(=O)Nc2cccc(-c3nc4ccccc4[nH]3)c2)cc1	?	-18%	2%	-19	25%	26µM*
Cc1cc(C)[n+]2[nH]c(N)c(N=Nc3ccccc3)c2n1	?	?	-2%	-29	-34%	16µM*
CC1(C(=O)CSc2n[nH]c(-c3ccccc3Cl)n2)CCC(=O)O1 (stereo not drawn)	.	13%	2%	.	-14%	.
CC(=O)Nc1ccc(OCC(O)Cn2c(C)nc3ccccc32)cc1 (stereo not drawn)	?	13%	7.9µM*	13	?	?
O=C1/C(=C\c2cccnc2)Sc2ccccc21	?	?	?	-26	?	21µM*
CCN(C(=O)Cn1c(C(=O)OC)cc2oc3ccccc3c21)c1cccc(C)c1	12µM*	.	.	.	.	18µM*
COc1ccc(C2=Nn3c(nnc3-c3cc(OC)ccc3OC)SC2)cc1	.	.	-3%	.	11%	.
C/C(=N\NC(=O)c1ccn(C)n1)c1ccc(NC(=O)C2CCCC2)cc1	-14%	-15%	17%	59	5%	18µM*
